# High-throughput results from PubChem BioAssay.
# The entries come from a sample that favours hits as a whole.
# mcGAS MS inh: inhibitors of mouse cGAS. 0.18% of 130,000 active. inhibition, % at 12.5 µM. recombinant mouse cGAS, cGAMP by RapidFire MS. AID 1259397;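 active means inhibition of cGAS enzyme activity at or above 60%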;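 further: enzyme stimulated by 45 bp dsDNA with ATP and GTP substrates; cGAMP share of summed cGAMP plus half ATP and half GTP signals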
# Target sequence (Q8C6L5 whole entry, looked up): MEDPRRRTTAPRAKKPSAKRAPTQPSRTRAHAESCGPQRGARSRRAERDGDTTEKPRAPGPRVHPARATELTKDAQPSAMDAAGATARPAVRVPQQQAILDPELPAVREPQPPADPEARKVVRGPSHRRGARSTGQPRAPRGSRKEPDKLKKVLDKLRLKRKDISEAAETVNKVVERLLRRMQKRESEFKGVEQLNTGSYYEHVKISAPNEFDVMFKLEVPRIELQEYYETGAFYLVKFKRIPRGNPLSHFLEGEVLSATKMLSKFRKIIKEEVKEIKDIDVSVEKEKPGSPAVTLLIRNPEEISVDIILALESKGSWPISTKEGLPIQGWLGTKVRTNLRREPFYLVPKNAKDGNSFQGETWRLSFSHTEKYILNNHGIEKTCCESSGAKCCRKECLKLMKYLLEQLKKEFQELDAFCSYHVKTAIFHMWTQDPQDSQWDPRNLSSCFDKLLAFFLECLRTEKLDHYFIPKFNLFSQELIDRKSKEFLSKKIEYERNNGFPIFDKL
# Active calls of the source: *; ! = a repeat was not active.
SMILES,mcGAS MS inh
CCOc1cc(-c2[nH]c(=S)[nH]c(=O)c2C#N)ccc1O,99*
O=c1ccc2cc(S(=O)(=O)n3cnc4ccccc43)ccc2o1,-5
Cc1nc2ccccn2c1C(=O)Nc1ccc2c(c1)C(=O)N1CCCCC1CCO2 (stereo not drawn),-9
Cc1cc(C2CCCN2C(=O)NCc2ccsc2)on1 (stereo not drawn),-1
CC(C)c1nc(NC(=O)c2[nH]ncc2Br)n(C)n1,94*
CC(C)c1cc(-c2nnc3sc(-c4cccnc4)nn23)n[nH]1,-5
CCC1CSC(=NCCOC)N1Cc1ccc(Cl)cc1Cl (stereo not drawn),28
CCC(OC1CCCC1)C(=O)Nc1ccc(C)c(-n2nnnc2C)c1 (stereo not drawn),-14
Cc1ccc(OCc2nc(Cn3ncc(Cl)c(Cl)c3=O)cs2)cc1,-2
C=CCn1c(=NC(=O)c2ccc(S(C)(=O)=O)cc2)sc2cccc(F)c21,-7
COCC1(NC(=O)CC2C(=O)N(C)C(=O)N2C)CCCC1 (stereo not drawn),-8
COCCCn1ccc2nc3ccn(-c4ccccn4)c(=O)c3cc2c1=O,-5
NC(=O)NO,1
O=C1N=c2ccccc2=C1c1sc(=S)n(-c2ccc(O)cc2)c1O,2
CCCn1c(SCc2nc(-c3ccc(C)c(F)c3)no2)nc2ccccc2c1=O,-13
O=c1c(N=Nc2cccc([N+](=O)[O-])c2)c(-c2ccccc2)[nH]n1-c1ccccc1,-6
O=C1NC(=S)SC1=Cc1ccccc1Cl,48
CN(C)C(=O)Cc1ccccc1NC(=O)NCCCn1ccnc1,94*
Cc1nnc(NC(=O)c2ccc(S(=O)(=O)Nc3cccc(C(F)(F)F)c3)o2)s1,76*
Cc1ccsc1CN(C)S(=O)(=O)c1ccc2c(c1)C(C)(C)C(=O)N2,-17
Cc1ccc(C2=N/C(=C\C=C\c3ccccc3)C(=O)O2)cc1,32
CCCc1noc(CN2CCCC(OCc3cccnc3)C2)n1 (stereo not drawn),4
N#CC(=Cc1ccc2c(c1)OCO2)c1nc2ccccc2[nH]1,23
Cc1ccc(-c2cc(C(=O)Nc3cnn(C45CC6CC(CC(C6)C4)C5)c3)no2)cc1,6
COc1ccc(NC(=O)Nc2nc(CCC(=O)NCCc3ccccc3)cs2)cc1,-4
SMILES,mcGAS MS inh
O=C(c1n[nH]c(C2CC2)c1Cl)N1CCN(S(=O)(=O)c2ccccc2)CC1,-37
NC(=O)c1c(NC(=O)CCNC(=O)c2ccco2)sc2c1CCC2,-5
O=C1N=c2ccccc2=C1c1sc(N2CCCCC2)nc1O,88*
O=C1C=C(O)c2ccccc2C1=O,12
O=c1/c(=C/c2cccc([N+](=O)[O-])c2)sc2nc3cc(Br)cnc3n12,28
CC1Sc2ccccc2N(Cc2ccccc2Cl)C1=O (stereo not drawn),69*
O=c1c(O)c(-c2ccccc2)oc2cc(O)ccc12,-8
CC(C)(C)/[N+]([O-])=C/c1ccc(S(=O)(=O)O)cc1S(=O)(=O)O,-6
C=CCSc1nnc(N)s1,-7
CCn1c(O)c(C2=c3ccccc3=NC2=O)sc1=S,7
CCNc1nc(=S)[nH]c2ccccc12,17
CCCCC(CC)CNC(=O)C1OC(c2ccccc2)=NN1C(C)=O (stereo not drawn),-12
CCc1nc2c3ccccc3ncn2n1,-8
CCOC(=O)CCC(=O)O[C@H]1[C@H](O[C@@H]2[C@@H](C)[C@H](O[C@H]3C[C@@](C)(OC)[C@@H](O)[C@H](C)O3)[C@@H](C)C(=O)O[C@H](CC)[C@@](C)(O)[C@H](O)[C@@H](C)C(=O)[C@H](C)C[C@@]2(C)O)O[C@H](C)C[C@@H]1N(C)C,-7
COCCNC(=O)C1CCCN(C2CCN(c3nccc(OC)n3)CC2)C1 (stereo not drawn),-10
C=CCn1cc(CN2CCn3nc(-c4nc5ccccc5n4C)cc3C2)c(C)n1,79*
C=CCNC(=O)C1CCCN1c1ncnc2c1cnn2-c1ccccc1 (stereo not drawn),1
CC(C)Oc1ccccc1C=C1C(=O)OC(c2ccccc2)OC1=O (stereo not drawn),-9
Cc1cc(Cl)ccc1N=Cc1nc(-c2ccccc2F)oc1O,-3
COC(=O)c1cc(Br)ccc1S(=O)(=O)Nc1ccc(OC)c(S(N)(=O)=O)c1,-1
CCC/C=C/c1c(C)c2ccccc2[nH]c1=O,-2
O=c1/c(=C/c2ccc([N+](=O)[O-])cc2)sc2nc3cc(Br)cnc3n12,85*
CC1Oc2ccccc2N(Cc2ccccc2Cl)C1=O (stereo not drawn),-15
O=C(COCc1ccccc1)N1CCN(C(C(=O)N2CCc3ccccc3C2)C2CCCC2)CC1 (stereo not drawn),-6
Cc1nc(C(F)(F)F)ccc1C(=O)OCCN1CCCCCC1=O,-8
SMILES,mcGAS MS inh
N#Cc1c(-c2ccco2)[nH]c(=S)[nH]c1=O,13
Cc1c(C(=O)NCc2ccc(F)cc2)c(C(F)(F)F)nn1C1CCCN(C)C1 (stereo not drawn),-6
Cc1ccc2cc(C(=O)N3CCCN(CC(N)=O)CC3)c(C)nc2c1,-1
CC1=C(c2ccccc2)[N+](=O)C(C)(c2ccc(Br)cc2)N1[O-] (stereo not drawn),73*
Cc1ccc[n+](CC(=O)c2ccc(-c3ccccc3)cc2)c1C,-7
O=C(Nc1cnn(C23CC4CC(CC(C4)C2)C3)c1)c1cc(-c2ccccc2)on1,1
O=C1/C(=C/c2cccnc2)COc2c(F)cccc21,73*
CC1=C(c2ccc(F)cc2)[N+](=O)C(C)(C)N1[O-],-9
O=C(Cn1cnnn1)Nc1nc(-c2cccc3ccccc23)cs1,3
